# Reference: the supplement of paper PMC10849652
# Targets with a hit are over-represented here; the source holds about 7,900 in all. About 0.6% of all pairs of compound and target were hits. A number with no mark means an inactive call.
# Legend:
# Experiment in all cases: log2 fold change, soluble protein after heating vs DMSO (PISA); higher = thermal stabilisation; K562 cells, 10 uM, 30 min; active = over 0.2 and 3.5 SD of the protein, either way, in both replicates (recomputed)
# YWHAB = YWHAB (UniProt P31946)
# In short: (§1)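 For each measurement, 10 μM compound was applied for 30 min to K562 cells at 2×10^6 cells/mL. Aliquots were heated for 3 min across 48°C-58°C, pooled, and extracted in PBS with 0.5% NP-40 at 4°C; the supernatant after 21,000xg for 90 min was soluble protein. This was quantified by TMTpro 16plex LC-MS/MS with channel sums equalised, and thermal stability was reported relative to control samples from duplicates, on a log2 fold-change scale.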
# YWHAQ = YWHAQ (UniProt P27348)
# In short: as §1
# YWHAZ [1] = target: YWHAZ (UniProt P63104)
# In short: as §1
# YY1 = YY1 (UniProt P25490)
# In short: as §1
# ZADH2 = ZADH2 (UniProt Q8N4Q0)
# In short: as §1
# ZBTB21 = ZBTB21 (UniProt Q9ULJ3)
# ZBTB21, sequence (Q9ULJ3 whole entry, looked up): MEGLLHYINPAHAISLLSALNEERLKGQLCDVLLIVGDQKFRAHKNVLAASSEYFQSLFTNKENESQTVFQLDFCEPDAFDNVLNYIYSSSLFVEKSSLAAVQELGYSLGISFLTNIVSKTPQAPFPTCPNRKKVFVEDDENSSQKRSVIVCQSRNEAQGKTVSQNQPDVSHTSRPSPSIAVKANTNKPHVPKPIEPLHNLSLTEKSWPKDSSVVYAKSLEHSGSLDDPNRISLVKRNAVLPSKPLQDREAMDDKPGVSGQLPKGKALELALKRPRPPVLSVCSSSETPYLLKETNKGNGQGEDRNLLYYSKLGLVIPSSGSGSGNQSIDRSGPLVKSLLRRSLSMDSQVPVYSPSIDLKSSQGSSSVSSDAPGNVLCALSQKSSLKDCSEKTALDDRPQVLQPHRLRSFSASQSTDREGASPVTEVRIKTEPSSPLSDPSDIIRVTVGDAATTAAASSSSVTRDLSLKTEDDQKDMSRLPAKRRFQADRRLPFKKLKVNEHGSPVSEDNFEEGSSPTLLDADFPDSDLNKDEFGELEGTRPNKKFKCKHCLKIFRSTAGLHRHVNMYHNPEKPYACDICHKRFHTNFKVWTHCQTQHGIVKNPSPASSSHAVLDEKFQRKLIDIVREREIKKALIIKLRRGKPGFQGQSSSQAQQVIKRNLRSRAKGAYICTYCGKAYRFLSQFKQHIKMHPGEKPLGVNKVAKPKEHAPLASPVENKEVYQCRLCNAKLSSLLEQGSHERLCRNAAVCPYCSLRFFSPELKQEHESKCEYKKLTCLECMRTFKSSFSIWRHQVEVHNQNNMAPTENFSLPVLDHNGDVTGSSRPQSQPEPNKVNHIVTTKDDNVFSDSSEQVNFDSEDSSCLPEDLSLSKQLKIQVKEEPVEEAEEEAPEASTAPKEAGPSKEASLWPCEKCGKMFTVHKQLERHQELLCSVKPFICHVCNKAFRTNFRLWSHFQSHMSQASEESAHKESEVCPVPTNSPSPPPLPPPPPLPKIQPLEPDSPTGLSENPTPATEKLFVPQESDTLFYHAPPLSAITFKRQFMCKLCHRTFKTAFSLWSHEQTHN
# In short: as §1
# ZBTB43 = ZBTB43 (UniProt O43298)
# ZBTB43, sequence (O43298 whole entry, looked up): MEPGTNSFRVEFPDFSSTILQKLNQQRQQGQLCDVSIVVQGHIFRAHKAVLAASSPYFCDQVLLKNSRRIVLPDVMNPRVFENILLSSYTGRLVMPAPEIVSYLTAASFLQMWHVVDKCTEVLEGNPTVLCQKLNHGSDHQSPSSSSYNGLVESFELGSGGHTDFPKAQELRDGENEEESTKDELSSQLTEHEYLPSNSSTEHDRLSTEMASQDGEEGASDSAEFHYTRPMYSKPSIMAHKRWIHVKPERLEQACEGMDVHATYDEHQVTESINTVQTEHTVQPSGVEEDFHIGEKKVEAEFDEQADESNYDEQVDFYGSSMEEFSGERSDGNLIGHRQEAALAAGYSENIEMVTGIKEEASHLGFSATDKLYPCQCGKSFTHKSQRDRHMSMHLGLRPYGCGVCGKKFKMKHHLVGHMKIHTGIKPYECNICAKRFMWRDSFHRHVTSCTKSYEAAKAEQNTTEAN
# In short: as §1
# ZC3H18 = ZC3H18 (UniProt Q86VM9)
# ZC3H18, sequence (Q86VM9 whole entry, looked up): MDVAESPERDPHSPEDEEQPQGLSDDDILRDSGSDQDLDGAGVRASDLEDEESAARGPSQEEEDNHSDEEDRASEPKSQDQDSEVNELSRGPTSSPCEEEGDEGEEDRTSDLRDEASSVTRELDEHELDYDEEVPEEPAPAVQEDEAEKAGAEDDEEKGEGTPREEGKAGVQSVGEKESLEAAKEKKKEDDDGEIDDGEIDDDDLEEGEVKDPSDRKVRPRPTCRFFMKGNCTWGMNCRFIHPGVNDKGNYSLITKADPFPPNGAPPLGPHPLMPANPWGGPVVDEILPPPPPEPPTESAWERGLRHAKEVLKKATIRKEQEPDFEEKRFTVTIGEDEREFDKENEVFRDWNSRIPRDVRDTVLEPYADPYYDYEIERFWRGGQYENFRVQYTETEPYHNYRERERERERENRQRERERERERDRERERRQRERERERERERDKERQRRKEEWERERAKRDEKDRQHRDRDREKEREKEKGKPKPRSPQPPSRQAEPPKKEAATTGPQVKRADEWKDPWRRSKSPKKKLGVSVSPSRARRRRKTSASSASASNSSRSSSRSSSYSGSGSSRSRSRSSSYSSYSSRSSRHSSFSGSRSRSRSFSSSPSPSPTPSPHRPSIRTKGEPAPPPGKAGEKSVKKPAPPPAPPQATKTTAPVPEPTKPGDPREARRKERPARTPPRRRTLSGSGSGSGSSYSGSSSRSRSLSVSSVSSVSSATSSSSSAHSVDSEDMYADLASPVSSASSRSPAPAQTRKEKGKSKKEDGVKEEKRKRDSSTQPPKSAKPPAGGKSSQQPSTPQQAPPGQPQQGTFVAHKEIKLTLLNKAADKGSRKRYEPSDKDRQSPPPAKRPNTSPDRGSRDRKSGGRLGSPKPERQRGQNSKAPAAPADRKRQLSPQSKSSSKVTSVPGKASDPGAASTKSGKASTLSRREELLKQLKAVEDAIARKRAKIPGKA
# In short: as §1
# ZC3H8 = ZC3H8 (UniProt Q8N5P1)
# In short: as §1
# ZC3HC1 = ZC3HC1 (UniProt Q86WB0)
# ZC3HC1, sequence (Q86WB0 whole entry, looked up): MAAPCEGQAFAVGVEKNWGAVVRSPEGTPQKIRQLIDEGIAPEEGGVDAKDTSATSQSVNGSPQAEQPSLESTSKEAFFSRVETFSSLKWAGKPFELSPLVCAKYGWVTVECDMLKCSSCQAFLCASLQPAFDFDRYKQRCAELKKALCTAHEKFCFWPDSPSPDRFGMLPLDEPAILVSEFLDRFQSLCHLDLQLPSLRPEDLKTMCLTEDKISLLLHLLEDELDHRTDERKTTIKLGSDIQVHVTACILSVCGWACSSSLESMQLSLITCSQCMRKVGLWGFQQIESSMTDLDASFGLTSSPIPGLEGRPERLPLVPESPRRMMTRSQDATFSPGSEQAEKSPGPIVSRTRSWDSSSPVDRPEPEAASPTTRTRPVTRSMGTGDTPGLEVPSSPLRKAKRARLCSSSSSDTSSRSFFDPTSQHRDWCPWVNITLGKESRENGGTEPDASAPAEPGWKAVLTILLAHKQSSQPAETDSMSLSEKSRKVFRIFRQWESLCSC
# In short: as §1
# ZCCHC17 = ZCCHC17 (UniProt Q9NP64)
# ZCCHC17, sequence (Q9NP64 whole entry, looked up): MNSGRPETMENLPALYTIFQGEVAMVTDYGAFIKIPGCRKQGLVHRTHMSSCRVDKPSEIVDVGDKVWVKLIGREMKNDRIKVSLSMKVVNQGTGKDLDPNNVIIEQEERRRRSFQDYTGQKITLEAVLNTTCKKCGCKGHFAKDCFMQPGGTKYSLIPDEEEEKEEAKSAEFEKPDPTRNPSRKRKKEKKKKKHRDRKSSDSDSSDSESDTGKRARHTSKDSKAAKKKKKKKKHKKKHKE
# In short: as §1
# ZCCHC9 = ZCCHC9 (UniProt Q8N567)
# ZCCHC9, sequence (Q8N567 whole entry, looked up): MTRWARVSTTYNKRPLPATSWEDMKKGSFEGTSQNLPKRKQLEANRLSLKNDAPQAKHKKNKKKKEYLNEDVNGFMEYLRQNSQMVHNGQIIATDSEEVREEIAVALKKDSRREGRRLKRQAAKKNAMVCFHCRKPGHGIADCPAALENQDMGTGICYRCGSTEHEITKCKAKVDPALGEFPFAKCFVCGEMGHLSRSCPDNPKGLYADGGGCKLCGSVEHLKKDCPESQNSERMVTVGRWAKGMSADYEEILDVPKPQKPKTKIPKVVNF
# In short: as §1
# ZDHHC17 = ZDHHC17 (UniProt Q8IUH5)
# In short: as §1
# ZDHHC20 = ZDHHC20 (UniProt Q5W0Z9)
# ZDHHC20, sequence (Q5W0Z9 whole entry, looked up): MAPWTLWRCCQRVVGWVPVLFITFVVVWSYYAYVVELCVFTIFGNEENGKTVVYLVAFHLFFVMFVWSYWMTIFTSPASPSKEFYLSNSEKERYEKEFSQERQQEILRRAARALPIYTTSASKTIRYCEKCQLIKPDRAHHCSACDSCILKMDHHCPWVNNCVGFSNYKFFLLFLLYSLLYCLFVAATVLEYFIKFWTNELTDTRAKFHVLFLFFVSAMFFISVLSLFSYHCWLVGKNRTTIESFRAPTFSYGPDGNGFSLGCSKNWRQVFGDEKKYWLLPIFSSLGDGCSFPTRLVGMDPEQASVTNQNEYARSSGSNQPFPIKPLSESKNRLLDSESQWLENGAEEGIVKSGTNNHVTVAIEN
# In short: as §1
# ZDHHC5 = ZDHHC5 (UniProt Q9C0B5)
# ZDHHC5, sequence (Q9C0B5 whole entry, looked up): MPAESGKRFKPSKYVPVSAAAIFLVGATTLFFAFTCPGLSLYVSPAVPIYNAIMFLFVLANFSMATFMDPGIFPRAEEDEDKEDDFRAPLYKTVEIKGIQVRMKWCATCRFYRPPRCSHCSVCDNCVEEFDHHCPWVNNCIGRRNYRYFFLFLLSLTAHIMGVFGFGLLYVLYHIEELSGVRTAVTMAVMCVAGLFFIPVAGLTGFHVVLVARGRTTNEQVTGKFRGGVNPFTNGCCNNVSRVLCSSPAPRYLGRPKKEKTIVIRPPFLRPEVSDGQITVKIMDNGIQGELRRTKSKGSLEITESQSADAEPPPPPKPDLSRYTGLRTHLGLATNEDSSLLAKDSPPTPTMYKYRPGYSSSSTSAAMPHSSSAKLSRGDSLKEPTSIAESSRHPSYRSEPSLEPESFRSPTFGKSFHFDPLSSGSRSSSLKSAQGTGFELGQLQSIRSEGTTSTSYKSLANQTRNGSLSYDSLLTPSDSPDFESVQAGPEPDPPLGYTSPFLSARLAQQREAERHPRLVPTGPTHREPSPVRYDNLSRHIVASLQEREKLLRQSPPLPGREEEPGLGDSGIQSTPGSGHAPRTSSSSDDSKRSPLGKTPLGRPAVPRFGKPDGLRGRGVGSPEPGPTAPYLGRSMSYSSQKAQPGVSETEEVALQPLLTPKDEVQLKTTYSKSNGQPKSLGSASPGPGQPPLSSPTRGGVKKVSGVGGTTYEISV
# In short: as §1
# ZDHHC7 isoform 2 = ZDHHC7 isoform 2 (UniProt Q9NXF8)
# In short: as §1
# ZBTB17 isoform 2 = ZBTB17 isoform 2 (UniProt Q13105)
# In short: as §1
# ZDHHC8 isoform 3 = ZDHHC8 isoform 3 (UniProt Q9ULC8)
# In short: as §1
# ZDHHC6 = ZDHHC6 (UniProt Q9H6R6)
# ZDHHC6, sequence (Q9H6R6 whole entry, looked up): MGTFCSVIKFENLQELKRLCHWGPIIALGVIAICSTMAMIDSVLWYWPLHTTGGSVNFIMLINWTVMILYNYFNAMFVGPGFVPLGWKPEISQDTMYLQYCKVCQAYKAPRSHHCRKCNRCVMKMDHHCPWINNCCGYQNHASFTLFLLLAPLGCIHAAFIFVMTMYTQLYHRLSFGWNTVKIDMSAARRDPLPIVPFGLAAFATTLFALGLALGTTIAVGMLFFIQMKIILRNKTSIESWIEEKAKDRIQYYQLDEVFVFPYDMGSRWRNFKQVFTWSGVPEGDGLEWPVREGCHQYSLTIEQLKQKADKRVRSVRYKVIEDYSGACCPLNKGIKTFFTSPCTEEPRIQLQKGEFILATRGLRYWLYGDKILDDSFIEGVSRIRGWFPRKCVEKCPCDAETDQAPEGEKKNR
# In short: as §1
# YWHAZ [2] = target: YWHAZ (UniProt E7ESK7)
# In short: as §1
SMILES,log2 fold change (YWHAB),log2 fold change (YWHAQ),log2 fold change (YWHAZ [1]),log2 fold change (YY1),log2 fold change (ZADH2),log2 fold change (ZBTB21),log2 fold change (ZBTB43),log2 fold change (ZC3H18),log2 fold change (ZC3H8),log2 fold change (ZC3HC1),log2 fold change (ZCCHC17),log2 fold change (ZCCHC9),log2 fold change (ZDHHC17),log2 fold change (ZDHHC20),log2 fold change (ZDHHC5),log2 fold change (ZDHHC7 isoform 2),log2 fold change (ZBTB17 isoform 2),log2 fold change (ZDHHC8 isoform 3),log2 fold change (ZDHHC6),log2 fold change (YWHAZ [2])
COC(=O)[C@H](CCSC)NC(=O)c1ccc(NC[C@@H](N)CS)cc1-c1ccccc1,0.016,0.019,-0.002,0.014,0.052,-0.022,0.018,0.045,-0.009,-0.093,0.033,0.081,0.01,0.028,0.054,0.019,–,–,–,–
CN1CCN(c2nc(C3=C(c4c[nH]c5ccccc45)C(=O)NC3=O)c3ccccc3n2)CC1 [sotrastaurin],0.031,-0.043,-0.01,-0.092,-0.015,0.022,0.027,-0.11,0.025,-0.178,-0.095,0.243,0.099,0.015,-0.069,–,0.03,–,–,–
NC(=O)Nc1cc(-c2cccc(F)c2)sc1C(=O)N[C@H]1CCCNC1,-0.027,0.065,0.098,0.037,-0.074,-0.083,-0.018,-0.037,0.025,-0.016,-0.064,-0.11,0.084,-0.219,-0.081,–,-0.032,–,–,–
CNC(=O)c1ccccc1Nc1nc(Nc2ccc(N3CCOCC3)cc2OC)ncc1Cl,0.019,0.049,-0.013,-0.046,-0.051,-0.012,-0.007,-0.01,0.019,0.067,–,0.058,0.146,0,0.006,-0.016,-0.041,–,–,–
CC1=C(C(=O)Nc2cc3cn[nH]c3cc2F)C(c2ccc(C(F)(F)F)cc2)CC(=O)N1 (configuration not stated),0.001,0.107,0.058,0.059,-0.014,0.033,-0.04,0.022,-0.072,0.057,–,0.012,-0.013,0.047,0.022,0.114,–,-0.083,–,–
CS(=O)(=O)N1CCN(Cc2cc3nc(-c4cccc5[nH]ncc45)nc(N4CCOCC4)c3s2)CC1 [pictilisib],0.002,-0.142,-0.037,-0.021,0.14,-0.035,0.027,-0.019,-0.007,-0.003,–,-0.004,0.021,0.066,0.047,0.089,–,–,-0.044,–
CN(C)CC(=O)Nc1ccc2[nH]c(=O)c3ccccc3c2c1,-0.033,0.16,0.009,-0.047,0.02,0.018,-0.07,-0.039,-0.047,0.089,-0.059,-0.125,-0.005,-0.026,-0.032,0.057,–,–,–,–
CN1CCC(CNc2ccc3ncc(-c4cccc(OC(F)(F)F)c4)n3n2)CC1,-0.042,0.585,0.035,-0.21,0.023,-0.149,0.032,-0.044,0.397 (active),-0.402 (active),–,0.181,0.065,0.035,0.31 (active),-0.415 (active),–,–,0.011,–
NCC(=O)Nc1ccc(-n2nc(C(F)(F)F)cc2-c2ccc3c(ccc4ccccc43)c2)cc1,-0.007,0.457,0.084,-0.009,0.017,-0.042,0,-0.012,0.036,-0.076,-0.137,-0.013,0.012,0.093,-0.005,-0.056,–,–,–,–
CCn1cc(-c2ccnc3[nH]c(-c4cccc(CN(C)C)c4)cc23)c(-c2ccc(NC(=O)N(C)C)cc2)n1,0.014,0.143,-0.042,0.002,0.13,-0.073,0.028,0.068,0.092,-0.125,–,0.201,-0.018,-0.016,-0.002,-0.363,–,–,-0.292,–
Cc1ccc(NC(=O)c2cccc(C(C)(C)C#N)c2)cc1Nc1ccc2ncn(C)c(=O)c2c1,0.016,0.184,0.025,0.035,0.453 (active),-0.03,0.004,0,-0.021,0.011,-0.065,-0.227,0.076,-0.067,0.048,–,0.018,–,–,–
CC[C@@H]1C(=O)N(C)c2cnc(Nc3ccc(C(=O)NC4CCN(C)CC4)cc3OC)nc2N1C1CCCC1,-0.055,-0.141,-0.083,-0.149,0.153,–,-0.061,-0.008,0.181,-0.163,–,0.246,-0.009,0.031,0.035,0.083,–,–,-0.114,0.1
